Only some compounds are listed: those with a hit (about 3.6% of all), similar ones and a draw of the others.
Pf apPOL inh – Pf-apPOL DNA polymerase inhibition; Recombinant Pf-apPOL, molecular beacon fluorescence, 1.5 h; inhibition, % at 10 µM; 210,000 compounds, 0.25% hits; AID 1794808
mHTT-CaM PPI inh – disrupts binding of mutant huntingtin to calmodulin; P42858; AlphaScreen His-mHTT/GST-CaM binding, luminescence; inhibition, % at 15 µM; 190,000 compounds, 3.6% hits; AID 1671202;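 also: 0% = both proteins with DMSO and 100% = one protein alone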
Target sequence (P42858 whole entry, looked up, stated change not applied): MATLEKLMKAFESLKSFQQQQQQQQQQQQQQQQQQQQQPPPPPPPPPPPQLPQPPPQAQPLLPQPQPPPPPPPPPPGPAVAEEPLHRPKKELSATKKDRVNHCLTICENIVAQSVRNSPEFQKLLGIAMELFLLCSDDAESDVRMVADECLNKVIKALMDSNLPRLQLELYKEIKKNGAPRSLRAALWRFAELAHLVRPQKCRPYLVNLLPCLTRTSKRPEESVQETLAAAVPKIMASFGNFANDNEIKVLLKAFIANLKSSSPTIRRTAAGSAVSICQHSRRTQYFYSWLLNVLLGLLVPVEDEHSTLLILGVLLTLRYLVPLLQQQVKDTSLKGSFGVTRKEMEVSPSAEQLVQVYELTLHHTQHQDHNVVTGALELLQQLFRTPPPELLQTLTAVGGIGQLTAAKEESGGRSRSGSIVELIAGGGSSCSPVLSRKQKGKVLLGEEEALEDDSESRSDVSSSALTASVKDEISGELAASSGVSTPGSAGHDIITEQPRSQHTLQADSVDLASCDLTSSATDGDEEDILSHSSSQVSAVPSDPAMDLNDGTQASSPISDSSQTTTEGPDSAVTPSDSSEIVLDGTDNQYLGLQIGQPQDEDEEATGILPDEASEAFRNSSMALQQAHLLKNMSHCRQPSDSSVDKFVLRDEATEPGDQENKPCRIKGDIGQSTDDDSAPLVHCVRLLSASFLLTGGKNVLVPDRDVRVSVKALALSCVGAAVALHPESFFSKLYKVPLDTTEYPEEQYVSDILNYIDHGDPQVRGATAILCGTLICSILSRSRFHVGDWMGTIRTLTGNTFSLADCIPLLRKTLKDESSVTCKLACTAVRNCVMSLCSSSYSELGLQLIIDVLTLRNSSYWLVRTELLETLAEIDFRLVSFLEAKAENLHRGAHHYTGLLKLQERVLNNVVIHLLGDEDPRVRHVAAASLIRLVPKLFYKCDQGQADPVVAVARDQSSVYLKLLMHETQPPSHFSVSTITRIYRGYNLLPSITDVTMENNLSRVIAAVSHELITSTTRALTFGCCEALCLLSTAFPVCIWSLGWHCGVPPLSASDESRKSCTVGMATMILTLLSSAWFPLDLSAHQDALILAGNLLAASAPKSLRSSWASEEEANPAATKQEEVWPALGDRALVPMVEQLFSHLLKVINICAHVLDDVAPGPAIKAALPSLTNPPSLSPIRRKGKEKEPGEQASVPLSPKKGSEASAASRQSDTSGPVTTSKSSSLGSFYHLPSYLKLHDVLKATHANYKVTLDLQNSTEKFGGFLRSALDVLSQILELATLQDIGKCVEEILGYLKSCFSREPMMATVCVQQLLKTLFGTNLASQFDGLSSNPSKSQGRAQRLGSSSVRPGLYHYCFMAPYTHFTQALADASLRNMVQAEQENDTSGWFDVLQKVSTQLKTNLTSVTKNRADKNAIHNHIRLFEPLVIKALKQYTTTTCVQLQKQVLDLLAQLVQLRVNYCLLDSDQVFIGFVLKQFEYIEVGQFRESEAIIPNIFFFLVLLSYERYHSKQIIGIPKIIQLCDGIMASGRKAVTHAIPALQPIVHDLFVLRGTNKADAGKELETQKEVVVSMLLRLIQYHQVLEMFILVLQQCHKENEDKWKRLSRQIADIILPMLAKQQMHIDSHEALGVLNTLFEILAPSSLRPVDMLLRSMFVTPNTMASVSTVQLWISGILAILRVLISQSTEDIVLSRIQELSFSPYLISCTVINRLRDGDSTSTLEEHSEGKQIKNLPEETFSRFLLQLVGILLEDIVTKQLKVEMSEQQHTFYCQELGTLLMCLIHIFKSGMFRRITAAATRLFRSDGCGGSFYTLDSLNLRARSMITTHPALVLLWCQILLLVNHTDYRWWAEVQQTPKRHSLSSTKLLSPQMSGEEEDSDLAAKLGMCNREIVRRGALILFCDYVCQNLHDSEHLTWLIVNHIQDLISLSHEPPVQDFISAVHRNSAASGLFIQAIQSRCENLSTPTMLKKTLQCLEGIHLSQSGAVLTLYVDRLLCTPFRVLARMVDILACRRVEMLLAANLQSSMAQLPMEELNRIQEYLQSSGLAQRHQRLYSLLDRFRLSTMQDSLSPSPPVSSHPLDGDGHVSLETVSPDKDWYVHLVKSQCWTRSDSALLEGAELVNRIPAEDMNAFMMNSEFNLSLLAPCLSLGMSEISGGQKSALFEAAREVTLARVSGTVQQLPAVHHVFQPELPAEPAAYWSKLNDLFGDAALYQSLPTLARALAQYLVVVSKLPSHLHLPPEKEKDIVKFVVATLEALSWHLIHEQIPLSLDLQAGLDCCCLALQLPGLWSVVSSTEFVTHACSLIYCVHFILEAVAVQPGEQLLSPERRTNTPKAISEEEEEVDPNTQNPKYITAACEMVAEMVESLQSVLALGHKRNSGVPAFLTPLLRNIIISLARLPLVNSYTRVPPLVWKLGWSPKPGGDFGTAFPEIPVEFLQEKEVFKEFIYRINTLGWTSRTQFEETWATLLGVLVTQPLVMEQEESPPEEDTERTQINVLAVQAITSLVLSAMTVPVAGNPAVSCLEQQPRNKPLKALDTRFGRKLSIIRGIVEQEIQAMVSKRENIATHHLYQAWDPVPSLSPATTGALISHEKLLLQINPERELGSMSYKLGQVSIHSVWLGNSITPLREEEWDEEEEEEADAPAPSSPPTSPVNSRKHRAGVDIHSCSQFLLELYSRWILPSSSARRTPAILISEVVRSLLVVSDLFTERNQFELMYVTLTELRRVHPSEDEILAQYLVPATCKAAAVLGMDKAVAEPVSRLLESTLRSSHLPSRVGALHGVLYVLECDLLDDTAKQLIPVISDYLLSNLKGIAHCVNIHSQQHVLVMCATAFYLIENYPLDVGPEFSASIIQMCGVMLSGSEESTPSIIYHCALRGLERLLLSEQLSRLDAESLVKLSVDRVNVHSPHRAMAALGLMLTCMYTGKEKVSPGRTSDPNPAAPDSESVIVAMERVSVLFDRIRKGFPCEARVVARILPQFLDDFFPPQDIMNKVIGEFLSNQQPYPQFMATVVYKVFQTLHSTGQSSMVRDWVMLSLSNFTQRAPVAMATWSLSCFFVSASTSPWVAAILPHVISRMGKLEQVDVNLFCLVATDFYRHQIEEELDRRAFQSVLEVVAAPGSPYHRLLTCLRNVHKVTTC
Active calls of the source: *; x = no result given; ! = a repeat was not active. Rule as the data show it: active = inhibition above about 50%; inactive = the rest.

SMILES | Pf apPOL inh | mHTT-CaM PPI inh
CC(=O)c1cccc(NC(=O)CN(C)c2nc3c(F)cccc3s2)c1 | -8.3 | -8.5
COc1ccc(C2CC(c3ccc(OC(F)F)cc3)n3ncnc3N2)cc1 (centres undefined) | -0.5 | 8.0
O=C(NCc1ccc(F)cc1F)C1CCN(c2cn[nH]c(=O)c2)CC1 | -3.2 | -1.4
Cc1nn2c(CNC(=O)c3ccc(C)c(F)c3)c(C)nc2s1 | -3.2 | 6.9
Brc1ccc2c(c1)NC(c1ccccc1)=NC(c1ccncc1)=N2 | -5.0 | 70.7*
CCc1ccc(NC(=O)Nc2cccn3nc(C)nc23)cc1 | 1.1 | 7.6
CCN1C(=O)Cc2ccccc2C1C(=O)N1CCC(C)CC1 (centres undefined) | 5.1 | -14.2
N#CC1=C(N)SC(N)=C(C#N)C1c1ccc(Cl)cc1 | 12.6 | 32.0
COc1cc2c(C)[nH]c(=O)c(CC(=O)Nc3ccccc3)c2cc1OC | -3.4 | 64.8*
COc1ccc(CNC(=O)C2(C)Oc3cccnc3NC2=O)cc1OC (centres undefined) | -0.5 | -5.9
O=C(Cc1csc(NC(=O)c2ccsc2)n1)Nc1cccnc1 | -5.0 | 0.8
COc1ccc(CNC(=O)Cc2ccccc2)cc1OC | 5.5 | -2.8
COc1ccc(Nc2nc(NN)nc(OCC(F)(F)F)n2)cc1 | x | 92.4*
CC(C)n1cc2cc(C(=O)N(C)Cc3ccccc3)sc2c1 | 0.6 | 86.2*
Cn1cccc(C(=O)N2CC3(COC(C)(C)OC3)C2)c1=O | -4.3 | -4.0
COc1ccc(NC(=O)c2ccc(-c3ccc(Cl)cc3)o2)cc1OC | -17.5 | 59.4*
C[C@H](c1ccccc1)N1C[C@@H](COCc2ccccc2)Oc2cc(N3CC[C@@H](O)C3)ccc2S1(=O)=O | -6.8 | 44.1
CCCN1C(=O)C(=O)c2cc(Br)ccc21 | -68.3 | 25.0
O=C(c1ccc(-c2ccc([N+](=O)[O-])cc2)o1)N1CCOCC1 | 5.7 | 20.8
CN(C(=O)c1ccc2c(c1)NC(=O)C(N1CCOCC1)S2)C1CCCCC1 (centres undefined) | -18.4 | 11.0
CN1C(=O)C2CCCCN2c2ccc(C(=O)NCc3ccccc3)cc21 (centres undefined) | -5.3 | -7.0
CCn1c2ccccc2c2cc(C(C)=O)ccc21 | -6.2 | -13.6
COc1ccc(NC(=O)C2CCN(c3nnc(-c4ccc(C)cc4)o3)CC2)c(OC)c1 | -3.1 | 45.1
CCC/C=C/c1ccc(CN2C(C)C(=O)N(Cc3cn(CCOCOC)nn3)CCS2(=O)=O)cc1 (centres undefined) | -16.1 | 4.1
Cc1ccc(N=Cc2nc(-c3ccccc3F)oc2O)c(C)c1 | -2.9 | -7.0
SMILES | Pf apPOL inh | mHTT-CaM PPI inh
Fc1ccc(OCCCOc2ccc(F)cc2)cc1 | -3.3 | -68.2
CCN(CC)CCC(c1ccc(N(C)C)cc1)c1c(OC)cc(OC)c2c1OC(=O)CC2c1ccc(OC)cc1 (centres undefined) | -8.7 | 98.0*
CCC(=O)NC1=NC(=O)/C(=C/c2cn(C(=O)CC)nc2-c2ccccc2)S1 | 0.4 | 37.0
CC(=O)NC(c1ccco1)c1cc([N+](=O)[O-])c2cccnc2c1O (centres undefined) | -5.3 | 100.0*
CC1(C)CC(=O)C2=C(C1)N=C1c3ccccc3C(=O)C1C2c1ccc2c(c1)OCO2 (centres undefined) | -3.2 | 49.0
Cc1ccc(C=C2Oc3c(ccc4c3CN(Cc3ccccn3)CO4)C2=O)o1 | 4.0 | 100.2*
Cc1cc(NC(=O)c2cccc([N+](=O)[O-])c2)ccc1I | -7.7 | 5.6
Cc1ccc(C(=O)c2ccc([N+](=O)[O-])cc2Cl)cc1 | -6.0 | 10.9
Cc1cccc2oc(-c3cc(N=Cc4cccc([N+](=O)[O-])c4)ccc3O)nc12 | -1.7 | 2.0
CCn1nccc1C(=O)N1CCC(CCOC)CC1 | -2.9 | -6.2
Cc1cccc(Nc2nccc(C3CCCN(C(=O)c4ccco4)C3)n2)c1 (centres undefined) | -0.1 | 76.7*
O=C1OC(c2ccc(Cl)cc2Cl)=N/C1=C\c1cccnc1 | -5.1 | 2.0
COC(=O)c1cc(N2CCN(C)CC2)nc2c(C)cccc12 | -2.2 | -16.1
Cc1cccc(NCN2C(=O)S/C(=C\c3ccccc3F)C2=O)c1 | -3.7 | 54.0*
O=C(CCn1c(N2CCCCC2)nc2ccccc2c1=O)Nc1ccc(Cl)cc1 | 1.1 | 18.2
O=C1NN(c2ccc(Cl)c(Cl)c2)C(=O)/C1=C/c1ccc(-c2ccc3c(c2)C(=O)OC3)o1 | 3.3 | 68.0*
COc1ccccc1C(=O)Nc1ccc(OCc2ccccc2)cc1 | -3.5 | -6.6
O=C(NC1CC2CC1N(C(=O)c1cc3c(s1)CCCC3)C2)c1cccs1 (centres undefined) | 4.7 | 44.1
O=C1[C@H](Cc2ccccc2)NCCCC[C@@H](c2ccco2)N1Cc1ccccc1 | -3.3 | 26.9
CC(=O)N(CCC1(c2ccccc2)CCOC(C)(C)C1)Cc1ccc(N(C)C)cc1 (centres undefined) | -3.5 | 75.2*
C=CCn1c2ccccc2n2c(C(=O)CC)c(-c3ccc(OC)cc3)nc12 | -10.7 | 2.4
Cc1cc(NC(=O)C2CCCN(c3nnc4cccc(C)n34)C2)ccc1F (centres undefined) | -2.0 | 35.5
Cc1cccc(N2CCN(C(=O)C3CCCN(c4cc(=O)n(C)c(=O)n4C)C3)CC2)c1C (centres undefined) | -2.8 | 51.1*
O=C(Nc1cc(-c2ccccn2)no1)c1ccccn1 | -9.8 | 100.0*
Cc1ccc(NC(=O)Cc2nc(-c3ccccc3)n[nH]2)cc1C | -3.1 | -3.2
SMILES | Pf apPOL inh | mHTT-CaM PPI inh
COc1ccc(OC)c(NC(=O)c2c(NCc3cccnc3)sc3c2CCCC3)c1 | -16.5 | 69.0*
CC(=O)N(C)CC(=O)N1N=C(c2ccc(C)c(C)c2)CC1c1ccccc1 (centres undefined) | -1.9 | 53.8*
OCCCn1c(-c2ccc(F)cc2)csc1=Nc1ccc(F)cc1 | -3.3 | 59.0*
Cc1cc(-c2nnc(NC(=O)c3ccc4ncsc4c3)o2)nn1C | -17.9 | 43.0
O=c1c2ccccc2c(-c2ccccc2)nn1-c1cc(N2CCCC2)ccc1[N+](=O)[O-] | 0.2 | 34.0
CCN(CC)c1ccc(CNc2ccc3c(c2)ncn3C)cc1 | -2.1 | 84.0*
Cc1ccc(C(=O)N2CCC(n3c(-c4ccoc4)nc4cccnc43)C2)cc1C (centres undefined) | -0.8 | 33.5
CCOCCCNC(=O)c1ccc2c(c1)ncn2-c1ccc(C)c(Cl)c1 | 28.6 | 84.0*
CCOC(=O)CNC(=O)N1CCCC1c1c(C)noc1C (centres undefined) | -7.3 | 0.4
Cc1ccc(Cl)cc1NC1=CC(=NS(=O)(=O)c2cccs2)c2ccccc2C1=O | -6.3 | 79.0*
O=[N+]([O-])c1cccc(/C=C/c2ccc3ccccc3n2)c1 | -4.5 | 1.4
Cc1[nH]c2ccccc2c1C=Nc1c(-c2ccco2)nc2ccccn12 | -3.3 | 91.0*
O=C(Nc1nc(-c2ccco2)cs1)c1csc(-c2cnccn2)n1 | 75.5* | 6.0
O=C(NC1CC1)c1ccc(OCC2CCN(C(=O)c3cc(F)ccc3Cl)CC2)cc1 | -19.5 | 0.9
COc1ccccc1CN1COc2ccc3c(c2C1)OC(=Cc1cccnc1)C3=O | -10.5 | 3.1
OC(C#CC(O)(c1ccccc1)c1ccccc1)(c1ccccc1)c1ccccc1 | -11.5 | x
CN(C)S(=O)(=O)N1CCN(c2ccccc2F)CC1 | -4.4 | -13.5
CCOC(=O)ON1C(=O)c2ccccc2N2COc3ccccc3C12 (centres undefined) | x | 100.3*
Cc1ccc(-c2n[nH]c3c2CN(C(=O)c2cccn2C)CC3)cc1 | -11.5 | 54.6*
Cc1cccc(N2C(=O)CSC23CCC(C(C)(C)C)CC3)c1 (centres undefined) | -0.4 | -1.0
O=C(c1ccccc1)N1CCC2(CC1)NC(=O)N(Cc1ccccc1Cl)C2=O | -3.3 | 8.7
Cc1ccc(CN2C(=O)C(=O)c3cc(Br)ccc32)cc1 | -0.2 | 51.0*
Cc1ccc(N2C=C(C#N)S(=O)(=O)c3ccc(C)cc32)c(F)c1 | 2.0 | -5.9

High-throughput results (PubChem BioAssay)
